In assay [1] the test system is bovine Angiotensin II Receptor Type 2 (AT2), gene 407157. The assay is described as follows: NVS_GPCR_bAT2: NovaScreen (NVS) G Protein-Coupled Receptor Assay for bovine Angiotensin II Receptor Type 2 (AT2) (AID 2283240). Summed up:
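Radioligand displacement on bovine cerebellar membranes, 1 hour incubation, filter-based scintillation counting; loss of signal vs DMSO. Duplicate single-point screen at 25 uM, then concentration-response to 50 uM maximum.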

The nature of assay [2]: NVS_GPCR_bNPY_NonSelective: NovaScreen (NVS) G Protein-Coupled Receptor Assay for bovine Neuropeptide Y (NPY) Receptor, Non-selective Binding (AID 2283245). Summed up: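 Displacement of radioligand from bovine hippocampal membrane receptors, read by filtration and scintillation counting after 1 hour. Concentration-response to a top of 50 uM followed a 25 uM duplicate primary screen. Loss of signal versus DMSO.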

Assay [3] addresses human Serotonin, 5-Hydroxytryptamine Receptor 2A (5HT2A), HTR2A (gene 3356) (UniProt P28223). The assay is described as follows: NVS_GPCR_h5HT2A: NovaScreen (NVS) G Protein-Coupled Receptor Assay for human Serotonin, 5-Hydroxytryptamine Receptor 2A (5HT2A) (AID 2283249). Here is the method: NVS_GPCR_h5HT2A is a biochemical, single-readout assay that uses extracted gene-proteins from Human cortex in a tissue-based cell-free assay. Measurements were taken 1.5 hours after chemical dosing in a 48-well plate.NVS_GPCR_h5HT2A is one of one assay component(s) measured or calculated from the NVS_GPCR_h5HT2A assay. It is designed to make measurements of radioligand binding, a form of binding reporter, as detected with scintillation counting signals by Filter-based radiodetection technology.Data from the assay component NVS_GPCR_h5HT2A was analyzed into 1 assay endpoint. This assay endpoint, NVS_GPCR_h5HT2A, was analyzed in the positive analysis fitting direction relative to DMSO as the negative control and baseline of activity. […] Furthermore, this assay endpoint can be referred to as a primary readout, because the performed assay has only produced 1 assay endpoint. […]
Binding assays used specific radioligands (tritiated, iodinated) with non-radioactive competitive displacement ligands in agonist or antagonist protocols (as indicated) and various reference compounds and inhibitors to titrate specific binding to receptors and transporters. Most enzyme assays (CYPs, kinases, phosphatases, proteases, HDACs) used recombinant protein and specific substrates (fluorescence mostly, some colorimetric and radioactive) and inhibitors, followed by a biochemical separation of substrate and product. […]

Assay [4] concerns the target bovine Dopamine Receptor (DR), Non-selective Binding, DRD1 (gene 281125) (UniProt Q95136). Kind of assay: NVS_GPCR_bDR_NonSelective: NovaScreen (NVS) G Protein-Coupled Receptor Assay for bovine Dopamine Receptor (DR), Non-selective Binding (AID 2283241). The gist of the method: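 Filter-based radioligand binding with bovine striatal membrane, incubated 1 h; DMSO as negative baseline. Initial duplicate single-point test at 25 uM preceded concentration series for actives.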

In assay [5] the test system is guinea pig Leukotriene B4 Receptor (LTB4), gene 100379538. Kind of assay: NVS_GPCR_gLTB4: NovaScreen (NVS) G Protein-Coupled Receptor Assay for guinea pig Leukotriene B4 Receptor (LTB4) (AID 2283247). The gist of the method: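 Membranes from guinea pig spleen incubated 2 h with radioligand and compound; bound counts measured by filtration and scintillation. Screened first at 25 uM in duplicate, then actives titrated to a 50 uM top concentration relative to DMSO.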

Assay [6] concerns bovine Histamine 1 Receptor (H1), gene 281231. Kind of assay: NVS_GPCR_bH1: NovaScreen (NVS) G Protein-Coupled Receptor Assay for bovine Histamine 1 Receptor (H1) (AID 2283246). Summed up: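 Hits from a 25 uM duplicate primary screen were retested in concentration series (top 50 uM); binding measured as scintillation-counted displacement of radioligand from bovine cerebellar membranes after 1 h, normalised to DMSO.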

Molecules are shown by their SMILES. Inconclusive results are not listed. The source made the active and inactive calls. How the source made its calls: active means hit-call score of the fitted dose curve at least 0.9, where 1 is the maximum; inconclusive means response in the unintended direction; inactive means score below 0.9.

As a reminder, the AC50 is the concentration at which the activity in the assay is half-maximal.

Chain of bovine Dopamine Receptor (DR), Non-selective Binding, DRD1 (gene 281125) (Q95136 whole entry, looked up): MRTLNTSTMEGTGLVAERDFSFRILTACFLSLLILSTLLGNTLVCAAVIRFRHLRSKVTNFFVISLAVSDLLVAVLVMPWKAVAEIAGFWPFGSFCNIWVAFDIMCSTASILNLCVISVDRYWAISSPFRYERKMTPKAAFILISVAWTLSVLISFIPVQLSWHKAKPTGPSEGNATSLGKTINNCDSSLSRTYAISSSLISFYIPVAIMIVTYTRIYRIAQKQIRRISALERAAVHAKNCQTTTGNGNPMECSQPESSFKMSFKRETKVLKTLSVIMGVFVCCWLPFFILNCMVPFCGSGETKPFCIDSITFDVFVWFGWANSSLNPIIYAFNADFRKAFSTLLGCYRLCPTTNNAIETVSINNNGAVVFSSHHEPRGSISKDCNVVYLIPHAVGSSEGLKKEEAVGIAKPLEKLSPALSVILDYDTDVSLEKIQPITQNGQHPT
Chain of human Serotonin, 5-Hydroxytryptamine Receptor 2A (5HT2A), HTR2A (gene 3356) (P28223 whole entry, looked up): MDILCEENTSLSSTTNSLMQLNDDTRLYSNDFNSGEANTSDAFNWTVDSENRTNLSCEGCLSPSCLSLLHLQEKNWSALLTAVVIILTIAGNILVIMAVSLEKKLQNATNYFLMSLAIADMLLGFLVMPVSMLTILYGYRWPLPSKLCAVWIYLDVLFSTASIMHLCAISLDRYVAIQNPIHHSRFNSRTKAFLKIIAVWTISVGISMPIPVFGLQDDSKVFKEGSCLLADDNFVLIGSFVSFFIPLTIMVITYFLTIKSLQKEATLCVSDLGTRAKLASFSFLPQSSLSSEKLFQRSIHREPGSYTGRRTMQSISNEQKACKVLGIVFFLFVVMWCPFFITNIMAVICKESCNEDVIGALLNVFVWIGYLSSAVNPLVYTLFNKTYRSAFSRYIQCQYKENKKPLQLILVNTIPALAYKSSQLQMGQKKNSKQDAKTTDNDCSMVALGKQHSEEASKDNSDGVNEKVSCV

With `CC[C@H](C)[C@H]1O[C@]2(C=C[C@@H]1C)C[C@@H]1C[C@@H](C/C=C(\C)[C@@H](O[C@H]3C[C@H](OC)[C@@H](O[C@H]4C[C@H](OC)[C@@H](NC)[C@H](C)O4)[C@H](C)O3)[C@@H](C)/C=C/C=C3\CO[C@@H]4[C@H](O)C(C)=C[C@@H](C(=O)O1)[C@]34O)O2`, the result in assay [1] was inactive. Also, the AC50 in assay [2] was 20.6 µM (active); in assay [3], 26.9 µM (active).

For the compound `CON=C(C(=O)OC)c1ccccc1CON=C(C)c1cccc(C(F)(F)F)c1`, the outcome in assay [1] was inactive.

As for `CCCCOC(=O)c1ccccc1C(=O)O`, the compound was called inactive in assay [4].

As for `CCOP(=S)(OCC)Oc1ccc([N+](=O)[O-])cc1`, the call in assay [4] was inactive. Moreover, the half-maximal activity concentration (AC50) in assay [5] was 7.9 µM (active).

In the case of `COP(=O)(OC)OC(Br)C(Cl)(Cl)Br` (stereo unspecified), in assay [2], the result was inactive.

With `CN(C)C(=O)Nc1cccc(C(F)(F)F)c1`, the outcome in assay [6] was inactive.

Take `CCOP(=O)(SC(C)CC)N1CCSC1=O` (stereo unspecified): the compound was classed as inactive in assay [6].

For the compound `O=C(O)c1cc(Oc2ccc(C(F)(F)F)cc2Cl)ccc1[N+](=O)[O-]`, in assay [5], the outcome was inactive.

The values above are taken from PubChem BioAssay (EPA / NIEHS).
